Experiments:
Experiment in all cases: PBM binding z-score (relative to random genomic background probes); higher = stronger binding; sequences stand for … in GC…GCGATTGACAGCGTAGAATGAAGG
[1] = tested on: PPARg:RXRa DBDmut IVT, anti-RXR (DBD mutation: RXRa K156A/R161A, NR concentration 270 nM, RXRa partner concentration 90 nM)
Outline: (§1)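 Random background probes are the reference for binding z-scores. These scores derive from regression-normalized fluorescence on custom Agilent 4×180K protein-binding microarrays incubated 1 h with ligand-free nuclear receptor dimers. Binding was detected with antibodies against each partner (one per run).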

[2] = tested on: PPARg:RXRa IVT, anti-PPARg (NR concentration 270 nM, RXRa partner concentration 90 nM)
Outline: as §1

[3] = tested on: PPARg DBDmut:RXRa IVT, anti-PPARg (DBD mutation: PPARg1 K132A/R137A, NR concentration 270 nM, RXRa partner concentration 90 nM)
Outline: as §1

[4] = tested on: PPARg DBDmut IVT, anti-PPARg (DBD mutation: PPARg1 K132A/R137A, NR concentration 270 nM)
Outline: as §1

[5] = tested on: PPARg homodimer (NR concentration 180 nM)
Outline: as §1

[6] = tested on: PXR:RXRa (NR concentration 270 nM, RXRa partner concentration 90 nM)
Outline: as §1

[7] = tested on: PXR homodimer (NR concentration 270 nM)
Outline: as §1

[8] = tested on: RARa:RXR (NR concentration 270 nM, RXRa partner concentration 90 nM)
Outline: as §1

[9] = tested on: RARa homodimer (NR concentration 270 nM)
Outline: as §1

[10] = tested on: RARb:RXRa (NR concentration 270 nM, RXRa partner concentration 90 nM)
Outline: as §1

[11] = tested on: RARb homodimer (NR concentration 270 nM)
Outline: as §1

[12] = tested on: RARg:RXRa (NR concentration 270 nM, RXRa partner concentration 90 nM)
Outline: as §1

[13] = tested on: RARg homodimer (NR concentration 270 nM)
Outline: as §1

[14] = tested on: RXRa DBDmut IVT, anti-RXR (DBD mutation: RXRa K156A/R161A, NR concentration 90 nM)
Outline: as §1

[15] = tested on: RXRa homodimer (NR concentration 180 nM)
Outline: as §1

[16] = tested on: THRa:RXRa (NR concentration 90 nM, RXRa partner concentration 90 nM)
Outline: as §1

[17] = tested on: THRa homodimer (NR concentration 90 nM)
Outline: as §1

[18] = tested on: VDR homodimer (NR concentration 270 nM)
Outline: as §1

TCATATAGGTAAATGCTAGGTGAAAGTTCGATCT
PBM binding z-score [1]: 3.99 | PBM binding z-score [2]: 3.4 | PBM binding z-score [3]: 1.55 | PBM binding z-score [4]: 1.1 | PBM binding z-score [5]: 1.29 | PBM binding z-score [6]: 1.17 | PBM binding z-score [7]: 0.91 | PBM binding z-score [8]: 1.61 | PBM binding z-score [9]: 1.71 | PBM binding z-score [10]: 0.871 | PBM binding z-score [11]: 1.2 | PBM binding z-score [12]: 0.926 | PBM binding z-score [13]: 0.552 | PBM binding z-score [14]: 1.97 | PBM binding z-score [15]: 1.35 | PBM binding z-score [16]: 1.75 | PBM binding z-score [17]: 0.835 | PBM binding z-score [18]: 0.742

TCAGACAGGTGAACGTAACTCAGGTACGCAGTCG
PBM binding z-score [1]: 2.71 | PBM binding z-score [2]: 1.55 | PBM binding z-score [3]: 0.22 | PBM binding z-score [4]: -0.331 | PBM binding z-score [5]: 0.406 | PBM binding z-score [6]: 0.573 | PBM binding z-score [7]: 0.448 | PBM binding z-score [8]: 0.752 | PBM binding z-score [9]: 0.0461 | PBM binding z-score [10]: 1.19 | PBM binding z-score [11]: 0.813 | PBM binding z-score [12]: 0.793 | PBM binding z-score [13]: 0.768 | PBM binding z-score [14]: 0.94 | PBM binding z-score [15]: 1.32 | PBM binding z-score [16]: 0.679 | PBM binding z-score [17]: 0.264 | PBM binding z-score [18]: 0.361

CCTTACGGGTCATGGTTATAGCACGGGTGGTACG
PBM binding z-score [1]: 1.34 | PBM binding z-score [2]: 3.31 | PBM binding z-score [3]: 0.473 | PBM binding z-score [4]: -0.548 | PBM binding z-score [5]: 1.58 | PBM binding z-score [6]: 2.96 | PBM binding z-score [7]: 0.0669 | PBM binding z-score [8]: 3.6 | PBM binding z-score [9]: 0.484 | PBM binding z-score [10]: 3.64 | PBM binding z-score [11]: 3.03 | PBM binding z-score [12]: 4.4 | PBM binding z-score [13]: 3.82 | PBM binding z-score [14]: 0.187 | PBM binding z-score [15]: 4.81 | PBM binding z-score [16]: 2.67 | PBM binding z-score [17]: -0.082 | PBM binding z-score [18]: 0.582

GCAGACAGGTGAAACGCAGGTAACTCCGGGTGGC
PBM binding z-score [1]: 0.8 | PBM binding z-score [2]: 0.556 | PBM binding z-score [3]: 0.467 | PBM binding z-score [4]: -0.826 | PBM binding z-score [5]: -0.848 | PBM binding z-score [6]: -0.493 | PBM binding z-score [7]: -0.692 | PBM binding z-score [8]: 0.064 | PBM binding z-score [9]: -0.954 | PBM binding z-score [10]: 0.484 | PBM binding z-score [11]: 0.0338 | PBM binding z-score [12]: 0.702 | PBM binding z-score [13]: -0.185 | PBM binding z-score [14]: -0.71 | PBM binding z-score [15]: 0.572 | PBM binding z-score [16]: 1.32 | PBM binding z-score [17]: -0.603 | PBM binding z-score [18]: -0.791

ACAGACACGTGATGAAGGTAACTCAGGCTATCAT
PBM binding z-score [1]: -0.318 | PBM binding z-score [2]: -0.0146 | PBM binding z-score [3]: 0.501 | PBM binding z-score [4]: 0.226 | PBM binding z-score [5]: 0.142 | PBM binding z-score [6]: -0.0986 | PBM binding z-score [7]: 0.0203 | PBM binding z-score [8]: 0.352 | PBM binding z-score [9]: 0.63 | PBM binding z-score [10]: -0.138 | PBM binding z-score [11]: -0.0735 | PBM binding z-score [12]: 0.142 | PBM binding z-score [13]: 0.316 | PBM binding z-score [14]: 0.207 | PBM binding z-score [15]: 0.38 | PBM binding z-score [16]: 0.724 | PBM binding z-score [17]: 0.228 | PBM binding z-score [18]: -0.42

CCAGCCAGGTGAGAAGGTAACTCAGCCTCGATTA
PBM binding z-score [1]: 0.886 | PBM binding z-score [2]: 0.642 | PBM binding z-score [3]: -1.31 | PBM binding z-score [4]: -0.676 | PBM binding z-score [5]: -0.199 | PBM binding z-score [6]: -0.486 | PBM binding z-score [7]: -0.622 | PBM binding z-score [8]: -0.386 | PBM binding z-score [9]: -0.592 | PBM binding z-score [10]: 0.364 | PBM binding z-score [11]: 0.235 | PBM binding z-score [12]: 0.0253 | PBM binding z-score [13]: 0.00676 | PBM binding z-score [14]: -0.801 | PBM binding z-score [15]: 0.0434 | PBM binding z-score [16]: 0.621 | PBM binding z-score [17]: 0.306 | PBM binding z-score [18]: -0.441

GATGCTAGGTCAACTGATGGTCAGCTAAAGCTCG
PBM binding z-score [1]: 3.82 | PBM binding z-score [2]: 3.75 | PBM binding z-score [3]: -0.0408 | PBM binding z-score [4]: -0.329 | PBM binding z-score [5]: 1.48 | PBM binding z-score [6]: 1.45 | PBM binding z-score [7]: -0.415 | PBM binding z-score [8]: 2.58 | PBM binding z-score [9]: -0.157 | PBM binding z-score [10]: 4.11 | PBM binding z-score [11]: 3.45 | PBM binding z-score [12]: 5.12 | PBM binding z-score [13]: 5.33 | PBM binding z-score [14]: 1.06 | PBM binding z-score [15]: 2.84 | PBM binding z-score [16]: 2.98 | PBM binding z-score [17]: 0.992 | PBM binding z-score [18]: -0.0193
